Laboratory results published in PubChem BioAssay AID720724 (Broad Institute, 2013).
Potency and affinity values are given separately. Calls of active or inactive are those of the source.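 The calls were made as follows: active = signal falls with a fitted half-maximal dose at most twice the top dose, in every run; inconclusive = steady partial drop, poor fit, or runs disagree; inactive = flat, rising or too weak in every run.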

Assay: inhibitors of control Renilla luciferase reporter, dose response, counter-screen for Shn3 3'UTR targeting project, Clone20-Shn3RL cells, dual-Glo, cherry-pick, set 2 (AID 720724)
Details: renilla luciferase luminescence, 24 h; series mostly up to 35 µM

Structure (SMILES) | outcome
O=C(CN1C(=O)c2ccccc2S1(=O)=O)c1ccc(Cl)cc1Cl | inactive
O=C(c1n[nH]c(=O)c2ccccc12)N1CCN(C2c3ccccc3-c3ccccc32)CC1 | inactive
CCOc1ccc(N(C)S(=O)(=O)c2cc(-c3cc(C)no3)ccc2C(C)C)cc1 | inactive
Cc1onc(-c2ccccc2Cl)c1C(=O)N(C)C1CCCCC1 | inactive
COc1cc(NC(=O)c2cccc3c(-c4cccnc4)coc23)cc(OC)c1OC | inactive
Cc1c(C)c2ccc(OCC(=O)Nc3ccccn3)c(C)c2oc1=O | inactive
Cc1cc(S(=O)(=O)NCc2ccncc2)c(C)cc1Br | inactive
O=C(COC(=O)c1n[nH]c2ccccc12)Nc1ccc(S(=O)(=O)N2CCCC2)cc1 | inactive
CCc1ccccc1NC(=O)COC(=O)c1c(C)nsc1NC | inactive
CC(C)CCOc1cccc(OCC(=O)Nc2ccncc2)c1 | inactive
Cc1ccccc1OCCOC(=O)c1cc(S(=O)(=O)N2CCCCC2)ccc1N1CCOCC1 | inactive
CCSc1nnc(NC(=O)c2nc(S(=O)(=O)Cc3ccc(F)cc3)ncc2Cl)s1 | inactive
CCN(CC)S(=O)(=O)c1ccc(S(=O)(=O)Nc2c(C)nn(C)c2C)cc1 | inactive
Cc1ccc(-c2cn3cc(C)ccc3n2)cc1 | inactive
Cc1nc(SCC(=O)Nc2nc3ccccc3s2)c(C#N)c(C)c1C | inactive
COc1ccc(NS(=O)(=O)c2ccc(OC)c(N(C)S(=O)(=O)c3ccc(Cl)cc3)c2)cc1 | inactive
Cc1ccc(C(=O)Nc2cnc3ccccc3c2)cc1 | inactive
COc1cccc(-n2c(C)nc3c(cnn3-c3ccc(Cl)cc3)c2=O)c1 | inactive
